High-throughput results: PubChem, National Center for Advancing Translational Sciences (NCATS)
A selection: hits, their analogues and other compounds. The true share with any hit is near 7.5%.
FLuc counter = counter-screen for miR-21 project: firefly luciferase inhibitors or activators. P08659. purified FLuc, Km substrates, luminescence inhibition. Potency, µM (highest dose often 57.5 µM), inactives show top-dose activity change, negative = inhibition, hits mostly inhibitors. hit rate 6.9% among 360,000;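 note: plate controls were vehicle for no effect and reference inhibitor for full effect; nearly all actives have a fitted effect of over 55% in size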
Target sequence (P08659 whole entry, looked up): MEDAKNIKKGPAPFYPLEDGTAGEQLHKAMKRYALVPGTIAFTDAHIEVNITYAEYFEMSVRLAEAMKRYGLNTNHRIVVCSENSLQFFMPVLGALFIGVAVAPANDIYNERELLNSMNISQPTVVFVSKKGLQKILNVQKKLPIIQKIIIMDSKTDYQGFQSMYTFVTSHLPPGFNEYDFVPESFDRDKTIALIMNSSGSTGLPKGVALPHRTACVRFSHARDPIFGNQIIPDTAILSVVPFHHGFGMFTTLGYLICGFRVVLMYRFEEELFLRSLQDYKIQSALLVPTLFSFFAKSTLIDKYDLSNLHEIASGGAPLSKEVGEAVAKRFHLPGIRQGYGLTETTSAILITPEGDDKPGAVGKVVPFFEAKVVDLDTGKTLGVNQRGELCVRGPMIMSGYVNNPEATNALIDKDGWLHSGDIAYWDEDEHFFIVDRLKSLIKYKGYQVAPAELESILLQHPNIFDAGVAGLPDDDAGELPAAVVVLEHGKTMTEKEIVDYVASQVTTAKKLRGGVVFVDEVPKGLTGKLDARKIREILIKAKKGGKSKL
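Biochemical qHTS of compounds, final roughly 60 µM downward over six points, against 10 nM purified firefly luciferase using Km concentrations of substrates (10 uM D-luciferin, 10 uM ATP) in Tris acetate pH 7.5 buffer; luminescence output.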
Rab9 prom act = Rab9 promoter activation. Huh7 Rab9 promoter-luciferase reporter, luminescence, 24 h. Potency, µM (highest dose often 9.22 µM), without a hit: at the highest dose activation, negative = inhibition, most hits filed as activators. hit rate 2.8% among 320,000; note: % of control where 0% means no effect; nearly all actives have a fitted effect of over 60% in size
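Cell-based reporter: Huh7 stable for Rab9 promoter-driven luciferase, plated in reduced-serum medium with 10% FBS at 1500 cells/well, compound-treated 24 h at 37 °C, luminescence read after 10 min reagent.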
NPC1 prom act = activates the NPC1 promoter. hit rate 2.4% among 320,000. Huh7 NPC1 promoter luciferase reporter, 24 h. Potency, µM (series often up to 9.22 µM), without a hit: top-dose activation, hits mostly activators; note: % of control where 0% means no effect; nearly all actives have a fitted effect of over 60% in size
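Readout is luciferase luminescence, reflecting NPC1 promoter activation in stably transfected Huh7 cells after 24 h compound exposure at 37 °C in reduced-serum medium with 10% FBS.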
SMN2 splice up = SMN2 splice variant enhancement; hit rate 2.8% among 210,000; AID 1458; HEK293 SMN2-luciferase splicing reporter, luminescence, 30-36 h; Potency, µM (doses to about 46.1 µM), inactives show top-dose activity change, positive = activation, most hits filed as activators; note: % of control where 0% means no effect; nearly all actives have a fitted effect of over 55% in size
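HEK293 cells carry an SMN2 […]–luciferase reporter in which exon 7 inclusion puts luciferase in frame. Cells were plated 10-12 h before compound addition, then incubated 30-36 h at 37C. ONE-Glo luminescence was read; sodium butyrate at 4.5 mM final served as control.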
Luc counter = counter-screen: inhibitors of Kinase-Glo firefly luciferase | Q27757 | Potency, µM (doses to about 38.3 µM), inactives show at the highest dose activity change, negative = inhibition, usual class: inhibitors | AID 1379 | Kinase-Glo luciferase, ATP luminescence, 8 min | hit rate 0.28% among 200,000; note: % is set by controls: 0 for no effect and ±100 for the full control effect; nearly all actives have a fitted effect of over 60% in size
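Substrate mix (final 50 mM imidazole pH 7.2, 50 mM KCl, 7 mM MgCl2, 10 uM ATP, 0.01% Tween 20, 0.05% BSA) plus pin-tool compound, then Kinase-Glo detection mix; 8 min ambient, luminescence read.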
ELG1 genotoxic = induces genotoxicity in HEK293T cells with luciferase-tagged ELG1; HEK293T ELG1-luciferase reporter, luminescence, 16 h; Potency, µM (titrated, usually from 46 µM), without a hit: at the highest dose activity change, positive = activation, most hits filed as activators; hit rate 1.3% among 330,000; note: % of control where 0% means no effect; nearly all actives have a fitted effect of over 60% in size
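Quantitative HTS format in 1536-well plates. HEK293T ELG1-luciferase reporter cells receive test compound and are incubated 16 hr at 37 °C, 5% CO2; ONE-Glo added, 30 min room temperature, then luminescence read.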
* marks the source's active call; other numbers are inactive results; [ ] = dose if it differs, or a comment. Calls come from the whole dose curve; as a rule, active = well fitted curve in the direction sought with a large enough effect; inconclusive = small, poorly fitted or top-dose-only effect, or another doubt; inactive = no such curve, though single readings can be large; an effect the other way counts as inactive or inconclusive. Potency is the fitted concentration of half-maximal effect.

Results for CC(C)CC(NC(=O)C1CCCCC1)C(=O)Nc1cccc(C(F)(F)F)c1 (stereo not given) ?
FLuc counter: 2.0%; SMN2 splice up: 18.3%

Results for Cc1c(CC(=O)NC(C)C)c(=O)oc2cc3c(cc12)CCC(C)(C)O3 ?
FLuc counter: inconclusive; Rab9 prom act: 3.16µM*; NPC1 prom act: inconclusive; ELG1 genotoxic: 14.5%

Results for CCOC(=O)c1c(C)oc2c1c1c(c3ccccc32)OCN(CCCC(=O)O)C1 ?
FLuc counter: 19µM*; Rab9 prom act: inconclusive; NPC1 prom act: inconclusive; ELG1 genotoxic: inconclusive

What do the screens show for `O=C(O)c1cccc(NC(=S)N/N=C/c2ccccc2OCc2ccc(Br)cc2)c1`?
FLuc counter: 23.9µM*; Rab9 prom act: 18.1%; NPC1 prom act: 26.7%; SMN2 splice up: inconclusive; Luc counter: -3.3%; ELG1 genotoxic: 16.3%

What do the screens show for `O=C(Nc1ccc(-n2cnnn2)cc1)c1cn2ccccc2n1`?
FLuc counter: inconclusive; Rab9 prom act: 1.58µM*; NPC1 prom act: 1.58µM*; ELG1 genotoxic: inconclusive

How did O=C1CN(c2ccccc2)C(=S)N1C(=O)c1ccccc1 do in these assays?
FLuc counter: 23.9µM*; Rab9 prom act: 3.98µM*; NPC1 prom act: inconclusive; ELG1 genotoxic: inconclusive

What do the screens show for `c1ccc(-c2cnn3c(-c4ccccc4)c(-c4ccccc4)nc3n2)cc1`?
FLuc counter: 5.4%; Rab9 prom act: -3.9%; NPC1 prom act: -0.6%; SMN2 splice up: -31.6%; Luc counter: -1.5%; ELG1 genotoxic: 4.5%

How did CCn1ccc(C(=O)Oc2ccc(Cl)cc2)n1 do in these assays?
FLuc counter: 7.57µM*; Rab9 prom act: -4.2%; NPC1 prom act: 3.3%; SMN2 splice up: -11.4%; Luc counter: -3.0%; ELG1 genotoxic: 2.0%

What do the screens show for `Cn1cccc1-c1cc2n(n1)CCC(=O)N2CCCC(=O)NCc1cccc(Cl)c1`?
FLuc counter: 6.3%

Results for Cc1nc(NS(=O)(=O)c2ccccc2)sc1C(=O)NNS(=O)(=O)c1ccccc1 ?
FLuc counter: -10.0%; Rab9 prom act: 1.2%; NPC1 prom act: -4.1%; ELG1 genotoxic: 0.5%

What do the screens show for `CCC(=O)Nc1nc(C)c(-c2csc(Nc3ccc(C(=O)O)cc3)n2)s1`?
FLuc counter: 16.9µM*; Rab9 prom act: 7.3%; NPC1 prom act: -2.6%; ELG1 genotoxic: 0.0%

What do the screens show for `CCN(CC)c1ccc2nc3ccc(N)cc3[n+](-c3ccccc3)c2c1`?
FLuc counter: 13.5µM*; Rab9 prom act: -33.6%; NPC1 prom act: -36.0%; ELG1 genotoxic: -2.7%

What do the screens show for `COc1ccc(-c2nnc(SCC(=O)Oc3cccc(C)c3C)o2)cc1`?
FLuc counter: 1.4%

Results for COc1cccc(NC(=O)n2ncc3c(C)cccc32)c1 ?
FLuc counter: 0.169µM*; Rab9 prom act: 0.316µM*; NPC1 prom act: 0.0891µM*; ELG1 genotoxic: 1.64µM*

Results for CCN1CCN(C(=O)CN2C(=O)c3ccccc3S2(=O)=O)CC1 ?
FLuc counter: inconclusive; Rab9 prom act: 2.51µM*; NPC1 prom act: inconclusive; ELG1 genotoxic: inconclusive

What do the screens show for `Cc1ccc(Cn2c(C(=O)O)c(CNCc3cccs3)c3ccc(C)cc32)cc1`?
FLuc counter: 3.0%

How did CCCCCCC[C@@H](C/C=C/CCC(=O)N(C)C/C(=C/Cl)C/C(=C\C(=O)N1C[C@H](O)CC1=O)OC)OC do in these assays?
ELG1 genotoxic: -10.7%

Results for Cc1ccc2c(c1)N(C(=O)N1CCC(C(=O)NCc3cccs3)CC1)CC(C)O2 (stereo not given) ?
FLuc counter: -2.4%

What do the screens show for `O=C(CSc1nnc2ccccn12)NCc1ccc2c(c1)OCO2`?
FLuc counter: 6.9%; Rab9 prom act: -7.8%; NPC1 prom act: -1.3%; SMN2 splice up: -8.6%; Luc counter: -3.6%; ELG1 genotoxic: 3.6%

What do the screens show for `COc1ccc(Br)cc1Cn1nnc(C(=O)Nc2ccc(C)cc2C)c1N`?
FLuc counter: 4.2%; SMN2 splice up: -79.5%

Results for CC(C)OC(=O)c1c(NC(=O)c2cccc(C(F)(F)F)c2)sc2c1CCCC2 ?
FLuc counter: 4.3%; SMN2 splice up: -7.3%

How did NS(=O)(=O)c1ccc(Nc2nc(-c3ccc(O)cc3O)cs2)cc1 do in these assays?
FLuc counter: inconclusive; Rab9 prom act: -9.0%; NPC1 prom act: -0.9%; SMN2 splice up: 13.9%; Luc counter: -0.7%; ELG1 genotoxic: inconclusive

How did O=C1OC(Cc2ccccn2)C(O)=C1C1=NCCCCN1 (stereo not given) do in these assays?
FLuc counter: inconclusive; Rab9 prom act: 2.24µM*; NPC1 prom act: 2.24µM*; SMN2 splice up: 10µM*; Luc counter: -1.6%; ELG1 genotoxic: inconclusive

Results for Cc1ccc(NC(=O)NCc2c(-n3cccc3)sc3c2CCCC3)c(Cl)c1 ?
FLuc counter: -13.1%

Results for Cc1ccc(Nc2nc(COC(=O)COc3ccc(C=O)cc3)cs2)cc1 ?
FLuc counter: 2.69µM*; Rab9 prom act: inconclusive; NPC1 prom act: inconclusive; SMN2 splice up: 35.5µM*; Luc counter: -1.0%; ELG1 genotoxic: inconclusive

Results for O=C(N/N=C/c1ccc(OCc2ccccc2)cc1)c1ccncc1 ?
FLuc counter: -9.6%; Rab9 prom act: -2.9%; NPC1 prom act: -4.5%; SMN2 splice up: 15.8µM*; Luc counter: 3.7%; ELG1 genotoxic: inconclusive

Results for Cc1nc(NC(=O)/C=C/c2ccccc2)sc1C(=O)N1CCCCC1 ?
FLuc counter: inconclusive; Rab9 prom act: -4.8%; NPC1 prom act: 1.5%; SMN2 splice up: 1.1%; Luc counter: -1.8%; ELG1 genotoxic: -2.9%

Results for CC(=O)c1c(C)oc2c1cc(O)c1ccccc12 ?
FLuc counter: -8.5%; Rab9 prom act: 6.8%; NPC1 prom act: -0.2%; ELG1 genotoxic: 5.4%

How did CC(Sc1nc2ccccc2n1C)C(=O)Nc1ccc(N2CCOCC2)cc1 (stereo not given) do in these assays?
FLuc counter: 16.9µM*; Rab9 prom act: -2.2%; NPC1 prom act: -1.5%; SMN2 splice up: -17.0%; Luc counter: -2.5%; ELG1 genotoxic: 21.1%

What do the screens show for `Nc1nc(-c2ccc3c(c2)NC(=O)CO3)cs1`?
FLuc counter: -9.9%; Rab9 prom act: 2.6%; NPC1 prom act: -0.6%; SMN2 splice up: -39.1%; Luc counter: 5.0%; ELG1 genotoxic: inconclusive

What do the screens show for `CCC(=O)Nc1ccc(NC(=O)c2ccccn2)cn1`?
FLuc counter: 10.7µM*; Rab9 prom act: 0.631µM*; NPC1 prom act: 1.26µM*; SMN2 splice up: 14.1µM*; Luc counter: -18.1%; ELG1 genotoxic: 2.51µM*

Results for CCN(CC)c1ccc(C=Nc2cccnc2Cl)c(O)c1 ?
FLuc counter: 2.39µM*; Rab9 prom act: -5.3%[1.84 µM]; NPC1 prom act: -6.4%; ELG1 genotoxic: -1.0%

Results for Cc1ccc(NC(=O)COc2cccc(/C=C3\SC(=S)N(CCC(=O)O)C3=O)c2)cc1Cl ?
FLuc counter: inconclusive; Rab9 prom act: inconclusive; NPC1 prom act: 16.1%; ELG1 genotoxic: 9.6%
